Laboratory results from PubChem BioAssay (NCI).
This is part of a sample that, as a whole, favours compounds with a hit. Of some 83,000 tested, about 20% had one in any assay.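 Results are percent growth after 48 hours of single-concentration exposure. 100 means growth as in untreated cells, lower positive values show inhibition; negative values down to -100 show cell death.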 Values without a mark were called inactive. Calls of active or inactive are those of the source. The calls were made as follows: active = growth percent below 10; inactive = the rest.

Tests used:
Assay in all cases: NCI-60 one-dose screen, 48 h (100 = growth as untreated, 0 = no growth, -100 = all killed)
Conditions in all cases: 10 µM
EKVX NSCLC = tested on: EKVX NSCLC
SN12C renal = tested on: SN12C renal
UO-31 renal = tested on: UO-31 renal
TK-10 renal = tested on: TK-10 renal
ACHN renal = tested on: ACHN renal
CAKI-1 renal = tested on: CAKI-1 renal
A498 renal = tested on: A498 renal
CCRF-CEM leukemia = tested on: CCRF-CEM leukemia
MOLT-4 leukemia = tested on: MOLT-4 leukemia
SR leukemia = tested on: SR leukemia

Compound	growth (EKVX NSCLC)	growth (SN12C renal)	growth (UO-31 renal)	growth (TK-10 renal)	growth (ACHN renal)	growth (CAKI-1 renal)	growth (A498 renal)	growth (CCRF-CEM leukemia)	growth (MOLT-4 leukemia)	growth (SR leukemia)
CCN(CC)CCOc1nc2cc(OC)c(OC)cc2c2c1-c1ccc(OC)cc1C2=O	98.6%	80.7%	47.7%	105%	56%	35.7%	96.6%	22.4%	9.28% (active)	-29.6% (active)
COc1cc(/C=C2\Oc3cc(OCC(=O)c4ccccc4)ccc3C2=O)cc(OC)c1OC	108%	109%	67.6%	151%	89.6%	119%	105%	73.2%	91%	
O=C(/C(=C/c1ccccc1)CN1CCCCC1)c1ccccc1	6.23% (active)	-47.5% (active)	-93.8% (active)	-41.3% (active)	-59.3% (active)	-3.31% (active)	-77.1% (active)	7.4% (active)	3.27% (active)	
COc1ccc2c(c1)sc1nc(-c3ccccc3)c(-c3ccc(O)c(OC)c3)n12	88.4%	96.3%	99.8%	120%	101%	77.5%	76.6%	78.1%	71.2%	17.2%
N=C1c2nc3n(c2C(=O)c2nc4n(c21)CCCC4)CCCC3	95.6%	-86.1% (active)	46.9%	128%	69.4%	88.8%	52.1%	92.9%	85.4%	69.5%
COc1ccc(N=C2C(=Nc3ccc(OC)cc3)N(c3ccc(N(C)C)cc3)C(=S)N2c2ccc(OC)cc2)cc1	90.1%	106%	16.3%	95.1%	81.6%	53.3%	71.1%	52%	10.8%	46.3%
Cc1ccc(NC(=O)CSc2nc3ccccc3c(=O)n2CCc2ccccc2)c(C(=O)O)c1	73.4%	96.6%	78.5%	117%	91.1%	81.5%	87%			
O=C(CC(C(=O)c1ccccc1)N1CCOCC1)c1ccccc1 (stereo not drawn)	99.2%	87.3%	89.9%	90.8%	97.3%	100%	89.9%	9.08% (active)	45.7%	28.5%
O=C(O)c1ccc(Cl)cc1Nc1ccc(F)cc1	67.3%	69.4%	62.5%	84.9%	82.4%	29.1%	83.7%	31.4%	56.8%	
c1ccc2c(c1)oc1c3c(ccc12)NCCC3	59.5%	87.4%	65.9%	135%	101%	97.4%	77.3%	96%	97.5%	
CCN1CCC(CCOC)(CN2c3ccccc3Sc3ccc(Cl)cc32)C1 (stereo not drawn)	56.7%	59.7%	8.09% (active)	64.1%	47.2%	46.6%	56.6%	30.5%	22.5%	40.4%
O=C1OCC2=C1C(c1cccc(Cl)c1)c1cc3c(cc1N2CCO)OCCO3 (stereo not drawn)	49.4%	30%	22.1%	68.4%	30.5%	19.9%	-18.1% (active)	6.58% (active)	21.1%	32.4%
O=C(Nc1ccncc1)C(=O)c1cn(S(=O)(=O)c2cccc3ccccc23)c2ccccc12	46.9%	92%	58.5%	88.3%	87.2%	60.4%	80%	59.5%	69%	21.2%
NC(=O)SCC(=O)Nc1ccc(S(N)(=O)=O)cc1	112%	95.6%	86.4%	106%	112%	104%	100%	106%	113%	110%
CC1CN(Cc2ccccc2)C(=O)NC1=O (stereo not drawn)	121%	91.1%	85.7%	104%	109%	116%	121%	103%	94.2%	101%
C=C(Cl)[C@@](Cl)(CBr)CC[C@@H](Br)C(C)(C)Cl	-79% (active)	72%	-96.8% (active)	-98.9% (active)	-99.4% (active)	-98.7% (active)	99.3%	94.3%	81.1%	75.6%
CCCCCCCCCCCCCC[n+]1ccc(C(N)=O)cc1	1.08% (active)	8.7% (active)	50.7%	-65.2% (active)	65.6%	15.6%	52.3%	2.78% (active)	-34.8% (active)	-15.8% (active)
Cc1ccc(CC#N)cc1C	87.8%	105%	94.4%	107%	94.6%	45.3%	136%	128%	93.9%	89.3%
CCOC(=O)CNC(=O)CCCCSc1ncnc2nc[nH]c12	108%	99%	96.5%	158%	104%	96.1%	124%	113%	101%	90.6%
CCCCN(CCCC)c1cc(C(=O)CCCCCN)c2ccccc2n1	24%	89.7%	-21.9% (active)	82.6%	85.5%	-45.4% (active)	72.6%	-70.4% (active)	-61.5% (active)	-69.3% (active)
CN(C)C(=S)N/N=C\C=N/NC(=S)N(C)C	38.8%	88.4%	31.7%	96.5%	80%	74.1%	89%	22.6%	10%	35.4%
O=[N+]([O-])c1ccc(Oc2cccnc2)c([N+](=O)[O-])c1	93.9%	97%	58.3%	67.5%	72.4%	-9.25% (active)	89.3%	20.1%	76.4%	21.1%
Oc1[nH]c2ccc(Cl)cc2c1/C=c1/ccc2c(c1)N=C(c1cc(F)cc(F)c1)N=2	88.8%	86.3%	75.2%	100%	67.3%	58.6%	72.5%	16.6%	12.8%	13.9%
CN1CC[C@@H](c2c(O)cc(O)c3c(=O)cc(-c4ccccc4Cl)oc23)[C@@H](O)C1	9.74% (active)	26.8%	-5.67% (active)	0.554% (active)	-14.1% (active)	5.1% (active)	-40.8% (active)	-9.53% (active)	-6.09% (active)	-4.82% (active)
CN(C)CCN1C(=O)c2cccc3c(-c4ccc5ncn(C6CCCCC6)c5c4)ccc(c23)C1=O	29.8%	19.3%	2.42% (active)	26.7%	13.8%	25%	4.69% (active)	15.4%	-18.7% (active)	3.59% (active)
C/C(=N\Nc1nc2ccccc2s1)c1ccncn1	22.7%	46.7%	19.8%	50.6%	12.6%	29.9%	63.3%	5.95% (active)	2.87% (active)	17.8%
COc1cc(-c2cc(C(=O)N3CCN(C(=O)c4ccccc4NCc4cccs4)CC3)nc3cc(-c4ccccc4)nn23)cc(OC)c1OC	94.4%	87.5%	39.8%	70.1%	73.9%	55.2%	74.2%	73.9%	79.3%	23%
CCN(CC)CCSCCCNc1c2ccc(Cl)cc2nc2ccc(OC)cc12	-20.2% (active)	-32% (active)	-29.1% (active)	-4.3% (active)	-78.3% (active)	-22.8% (active)	-77.7% (active)	-20.4% (active)	-19.9% (active)	-19.8% (active)
